PKM2 activator: PKM2 (human) enzyme activation | P14618 | purified PKM2, Kinase-Glo ATP luminescence, activation; response scale: 0% is enzyme alone, no compound | Potency, µM (highest dose often 57.5 µM), usual class: activators | hit rate 0.34% among 260,000 | AID 1631; note: nearly all actives have a fitted effect of over 55% in size
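Purified hPK-M2 (>95%) run at intermediate activity with 0.1 mM ADP and 0.5 mM PEP in 50 mM imidazole pH 7.2, KCl, MgCl2; 1 h room temperature. ATP formed read by Kinase-Glo luminescence; normalized to uninhibited and no-enzyme controls.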
GLA spleen mod: alpha-galactosidase A (human) modulation; human spleen homogenate, 4MU-alpha-Gal fluorescence, 40 min; hit rate 0.008% among 240,000; Potency, µM (titrated, usually from 80 µM), usual class: inhibitors
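Fluorogenic readout (Ex 365/Em 440 nm) of 4-methylumbelliferone released from 1 mM 4-MU-alpha-galactoside by spleen homogenate, 40 min at 37C, pH 5.0. Data normalized to no-enzyme and enzyme controls; Hill-equation AC50 from compound titrations.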
GLA inh pH 4.5: blocks human alpha-galactosidase A at pH 4.5. activity change, negative = inhibition, % at 105 µM. 230,000 tested, under 10 active. P06280. purified enzyme, 4-MU-alpha-Gal fluorescence, pH 4.5
Target sequence (P06280 whole entry, looked up): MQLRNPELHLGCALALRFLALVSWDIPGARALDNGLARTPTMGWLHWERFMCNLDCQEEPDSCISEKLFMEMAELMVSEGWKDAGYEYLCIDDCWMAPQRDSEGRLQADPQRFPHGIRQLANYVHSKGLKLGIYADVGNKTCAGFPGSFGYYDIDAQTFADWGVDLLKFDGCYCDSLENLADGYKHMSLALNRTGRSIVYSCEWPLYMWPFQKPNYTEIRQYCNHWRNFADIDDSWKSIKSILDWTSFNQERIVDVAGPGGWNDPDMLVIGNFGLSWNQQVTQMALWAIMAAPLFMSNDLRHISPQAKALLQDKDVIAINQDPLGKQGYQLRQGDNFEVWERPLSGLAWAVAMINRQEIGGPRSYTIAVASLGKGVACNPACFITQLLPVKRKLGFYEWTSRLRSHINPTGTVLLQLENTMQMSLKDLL
HttQ103 aggreg: inhibitors of mutant huntingtin aggregate formation in PC12 cells; hit rate 1.1% among 220,000; PC12 HttQ103-GFP aggregates, Acumen cytometry, 40 h; Potency, µM (series often up to 46.1 µM), most hits filed as inhibitors; note: nearly all actives have a fitted effect of over 60% in size
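Inducible Q103 Huntingtin exon 1–GFP PC12 line, 1500 cells/well in phenol red free DMEM with 5% equine and 5% calf serum. Tebufenozide 100 nM induced expression; compounds titrated; aggregates quantified by cytometry.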
HTT ATP protect: cytoprotection in Huntington HTT-Q103 PC12 cell model | PC12 HTT-Q103 induced, cytoprotection, ATP luminescence, 40 h | Potency, µM (top dose mostly 56.4 µM), usual class: activators | hit rate 0.14% among 230,000; note: nearly all actives have a fitted effect of over 45% in size
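Quantitative HTS on tebufenozide-induced (100 nM) PC12 cells expressing HTTQ103 exon 1–GFP; compounds tested as a concentration series; survival measured via cellular ATP.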
Each line names hits and unclear results; the compound was inactive in the other large screens. A selection: hits, their analogues and other compounds. The true share with any hit is near 1.2%. Calls come from the whole dose curve; as a rule, active = well fitted curve in the direction sought with a large enough effect; inconclusive = small, poorly fitted or top-dose-only effect, or another doubt; inactive = no such curve, though single readings can be large; an effect the other way counts as inactive or inconclusive.

Cc1ccc(C)c(NC(=O)c2cc3ccccn3n2)c1	none
O=C1C=CC(=O)N1CCNc1ncc(C(F)(F)F)cc1Cl	PKM2 activator 18µM, HttQ103 aggreg inconclusive
COc1ccc2cc(S(=O)(=O)c3ccccc3)c(=O)oc2c1	PKM2 activator 5µM, GLA spleen mod inconclusive, GLA inh pH 4.5 inconclusive
CC(SCC(=O)NC(C)C1CC2CCC1C2)C(=O)O (configuration not stated)	HTT ATP protect 0.89µM
O=C(O)c1ccc(N2C(=O)CC(SC(=NCc3ccc4c(c3)OCO4)Nc3ccccc3)C2=O)cc1 (configuration not stated)	none
COc1ccc(S(=O)(=O)N2CCN(c3ccc(C)cc3C)CC2)cc1OC	HttQ103 aggreg 35.5µM
COc1ccc(OCC2CC3C(CCC(C)C3c3ccc(Br)cc3)C(=O)O2)cc1 (configuration not stated)	none (no result: PKM2 activator, GLA inh pH 4.5, HttQ103 aggreg)
CCCCCCCCC1OC1CCCCCCCC(=O)O (configuration not stated)	none (no result: PKM2 activator, HttQ103 aggreg)
CCN1C(=O)[C@H]2[C@H]3[C@H](O)[C@H](O)C/C(=N/OC[C@@H](C)[C@H](OCc4ccccc4)C(C)C)[C@@H]3CC[C@@H]2C1=O	none (no result: PKM2 activator, GLA inh pH 4.5, HttQ103 aggreg)
CCOc1ccc(/C=C/c2c([N+](=O)[O-])c(=O)n(C)c(=O)n2C)cc1	HTT ATP protect 7.9µM
CC(C)CN1CCCC2(CCN(C(=O)c3cc(C(F)(F)F)cc(C(F)(F)F)c3)CC2)C1	none (no result: PKM2 activator, GLA inh pH 4.5, HttQ103 aggreg)
Cc1ccc(Sc2c(O)c3ccccc3n(C)c2=O)cc1	none (no result: HTT ATP protect)
O=C(NCc1cccc(Cl)c1)N1CCN(S(=O)(=O)c2ccccc2F)CC1	PKM2 activator 14µM (no result: GLA spleen mod, GLA inh pH 4.5, HttQ103 aggreg, HTT ATP protect)
CC(=O)Nc1ccc(NS(=O)(=O)c2ccc3c(c2)oc(=O)n3C)cc1	none (no result: GLA spleen mod, GLA inh pH 4.5, HttQ103 aggreg, HTT ATP protect)
OCCCCCNc1ncnc2ccccc12	HttQ103 aggreg 7.9µM
C/C(=C\C(=O)O)C(=O)Nc1nccs1	HttQ103 aggreg 0.112µM
c1ccc(CNc2ncnc3ccccc23)cc1	HttQ103 aggreg 4.5µM
CCOCCCNc1ncnc2c1[nH]c1ccccc12	HttQ103 aggreg 10µM
O=C(Cc1ccc2c(c1)OCCO2)N1CCN(S(=O)(=O)c2cccc(Cl)c2Cl)CC1	PKM2 activator 2.82µM (no result: HTT ATP protect)
Cc1ccc(C#CC[N+]2(CC#Cc3ccc(C)cc3)CCCCC2)cc1	HttQ103 aggreg 11.2µM
CCC(=O)N1CCc2cc(S(=O)(=O)Nc3ccc4c(c3)OCCO4)ccc21	HttQ103 aggreg 7.9µM
CC(C)(C)c1ccc(C2CC2C(=O)N/N=C\c2ccc[nH]2)cc1 (configuration not stated)	HttQ103 aggreg 2.51µM
O=C(CCl)N1N=C(c2ccco2)CC1c1cccs1 (configuration not stated)	PKM2 activator inconclusive, HttQ103 aggreg 11µM
CC(=O)O[C@H]1C(=O)[C@]2(C)[C@H]([C@H](OC(=O)c3ccccc3)[C@@]3(O)C[C@H](OC(=O)[C@@H](O)[C@@H](NC(=O)c4ccccc4)c4ccccc4)C(C)=C1C3(C)C)[C@]1(OC(C)=O)CO[C@@H]1C[C@@H]2O	none (no result: PKM2 activator, GLA spleen mod, GLA inh pH 4.5, HttQ103 aggreg)
CNc1c([N+](=O)[O-])cnn1-c1ccc(Cl)cc1Cl	PKM2 activator 11.2µM
Brc1ccc(-c2nc(N/N=C/c3cccnc3)c3ccccc3n2)cc1	HttQ103 aggreg 10µM
O=C(NN1C(=O)c2ccccc2NC1c1ccc([N+](=O)[O-])o1)c1ccc(Br)cc1 (configuration not stated)	HttQ103 aggreg inconclusive, HTT ATP protect 6.3µM
CNc1c([N+](=O)[O-])cnn1-c1ccccc1Cl	PKM2 activator inconclusive
CCCCC(C)n1[nH]c(=O)c2c(C)cc(C)nc21 (configuration not stated)	none
CN1CCN(c2ncc3nc(-c4cccc(C#N)c4)c(=O)n(C[C@H]4CCCO4)c3n2)CC1	none (no result: PKM2 activator, GLA inh pH 4.5, HttQ103 aggreg)
CC[C@H](C)[C@H](NC(=O)[C@H](CC(C)C)NC(=O)[C@H](CC(N)=O)NC(=O)[C@@H](NC(=O)[C@@H](N)Cc1ccc(O)cc1)[C@@H](C)CC)C(=O)N[C@@H](Cc1ccc(O)cc1)C(=O)N[C@@H](CCCN=C(N)N)C(=O)N[C@@H](CC(C)C)C(=O)N[C@@H](CCCN=C(N)N)C(=O)N[C@@H](Cc1ccc(O)cc1)C(N)=O	none (no result: PKM2 activator, GLA inh pH 4.5, HttQ103 aggreg, HTT ATP protect)
N#Cc1ccc(CN2CC[C@@]3(CCCN(C(=O)c4cccc(F)c4)C3)C2)cc1	none (no result: PKM2 activator, GLA inh pH 4.5, HttQ103 aggreg)
COCCNC(=O)C1(CC(C)C)C=CCN1C(=O)OC (configuration not stated)	HTT ATP protect inconclusive (no result: HttQ103 aggreg)
COC(=O)C1=C(C(=O)OC)[C@@H]2N(C)c3ccccc3[C@@]23C[C@@H](C(=O)OC)N(S(=O)(=O)c2ccc(C)cc2)C3=N1	none (no result: HttQ103 aggreg)
Fc1cccc2sc(Nc3nc4c(F)cccc4s3)nc12	none

Screening data deposited in PubChem by National Center for Advancing Translational Sciences (NCATS).
